This is a sample that favours compounds with a hit; in the whole collection about 3.5% have one here.
TEAD-YAP inh: TEAD-YAP interaction inhibition; HEK-TIYL cells, TEAD-Gal4/YAP UAS-luciferase luminescence; inhibition, % at 9.12 µM; 640,000 compounds, 1.4% hits; AID 1259422; in the data active = inhibition above about 32%
MITF inh: blocks human microphthalmia-associated transcription factor; AID 1259374; AlphaScreen MITF homodimerization, bead proximity signal; O75030; 650,000 compounds, 0.91% hits; inhibition, % at 2.6 µM; in the data active = inhibition above about 50%
FBW7 activator: activators of human E3 ligase FBW7; Q969H0; AlphaScreen FBW7–phospho-cyclin E peptide binding, activator screen; normalized activity (activation), % at 26.1 µM; 650,000 compounds, 0.13% hits; AID 1259310; in the data active = normalized activity above about 1.9%;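 note: purified mutant Fbw7 with reduced substrate affinity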
GPR151 activ: activators of human GPR151; Q8TDV0; PathHunter beta-arrestin GPR151 cells, luminescence; activation, % at 11.2 µM; 650,000 compounds, 1% hits; AID 1508602; in the data active = activation above about 4.9%
Target sequence (Q8TDV0 whole entry, looked up): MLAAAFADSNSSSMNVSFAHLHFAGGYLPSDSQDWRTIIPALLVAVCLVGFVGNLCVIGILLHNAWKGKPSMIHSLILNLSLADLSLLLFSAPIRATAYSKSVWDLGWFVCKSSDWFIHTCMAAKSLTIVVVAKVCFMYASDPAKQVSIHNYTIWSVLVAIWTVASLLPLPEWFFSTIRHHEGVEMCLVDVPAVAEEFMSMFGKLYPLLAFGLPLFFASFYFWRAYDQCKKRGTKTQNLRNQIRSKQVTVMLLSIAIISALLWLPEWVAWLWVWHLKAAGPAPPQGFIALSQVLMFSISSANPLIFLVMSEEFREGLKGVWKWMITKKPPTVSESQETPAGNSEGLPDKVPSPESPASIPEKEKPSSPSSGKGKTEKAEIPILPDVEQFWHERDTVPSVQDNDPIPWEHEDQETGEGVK
Numbers stand for hits; 0 = inactive; - = not tested or not shown; ! = a repeat was not active.

SMILES | TEAD-YAP inh | MITF inh | FBW7 activator | GPR151 activ
CCCOc1ccc(C2NC(=O)NC(C)=C2C(=O)OC(C(F)(F)F)C(F)(F)F)cc1 (stereo not drawn) | 0 | 0 | 2.1 | 0
O=Cc1cccc(OCc2ccc([N+](=O)[O-])cc2)c1 | 0 | 0 | 0 | 0
c1cc(-n2cnc3c(Nc4ccc(N5CCOCC5)cc4)nc(Nc4ccc(N5CCOCC5)cc4)nc32)cs1 | 35 | 0 | 0 | 0
O=C1N[C@@H](CC2CCCCC2)C(=O)N2C[C@@H](NCc3cccc4cccnc34)C[C@@H]12 | 0 | 0 | 0 | 0
CN(C1=C(N2CCOCC2)C(=O)c2ccccc2C1=O)c1ccccc1 | 0 | 51 | 0 | 0
COCCNC(=O)CC(c1cc(OC)c(OC)c(OC)c1)N1Cc2ccccc2C1=O (stereo not drawn) | 0 | 0 | 0 | 0
COc1ccc(-n2nc3ccc(O)cc3n2)cc1 | 65 | 0 | 0 | 0
CN(C)C(=O)Cn1nc(C(=O)N2CCOCC2)cc1-c1cccs1 | 0 | 0 | 0 | 0
COc1ccc(Cl)cc1NC1=C(Cl)C(=O)N(c2ccc(C)cc2)C1=O | 45 | 0 | 0 | 0
COc1ccc(NC(=O)/C(C#N)=C/c2cc(C)n(-c3ccc(C(C)=O)cc3)c2C)cc1 | 0 | 0 | 0 | 0
CC(=O)Nc1ccc(-c2nc3c(Br)cc(NC(C)=O)cc3[nH]2)cc1 | 0 | 0 | 0 | 0
O=[N+]([O-])c1cc2c(c(CN(Cc3ccco3)S(=O)(=O)c3ccccc3F)c1)OCOC2 | 47 | 0 | 0 | 0
CCC(C)NS(=O)(=O)c1cc(C(=O)Nc2ccc(C(C)C)cc2)ccc1F (stereo not drawn) | 0 | 0 | 0 | 0
COc1ccc(/C=N/NC(=O)c2n[nH]c3c2CCCC3)cc1OC | 0 | 0 | 0 | 0
CC(C)(C)c1ccc(C(=O)NCC23C=CC(O2)C2C(=O)N(c4ccccc4)C(=O)C23)cc1 (stereo not drawn) | 0 | 0 | 0 | 0
COc1ccc(-n2nc([N+](=O)[O-])c(=Nc3ccccc3)n2O)cc1 | 54 | 0 | 0 | 0
CCn1c2ccccc2c2cnc(N=CN(C)C)c(C#N)c21 | 41.7 | 0 | 0 | 0
Cc1ccc(N2C(N)=C(C#N)C(c3ccc4c(c3)OCO4)C3=C2CC(C)(C)CC3=O)cc1 (stereo not drawn) | 41.8 | 0 | 0 | 0
CCN(CC)c1cc(-c2ccccc2F)nc(-c2ccccn2)n1 | 49.9 | 0 | 0 | 0
CC(C)(C)NS(=O)(=O)c1ccc2nc(-c3ccccc3)[nH]c2c1 | 0 | 0 | 0 | 0
CCCNc1cc(N2CCCC2CO)ncn1 (stereo not drawn) | 0 | 0 | 0 | 0
COc1ccc2nc(NC(=O)c3sc4nc(C)[nH]c(=O)c4c3C)sc2c1 | 0 | 0 | 0 | 0
C=CCN=C1NN=C(c2ccc3c(c2)OCCO3)CS1 | 51 | 0 | 0 | 0
CC(=O)c1c(C)[nH]c(C(=O)OCC(=O)Nc2cccc(S(=O)(=O)N3CCCC3)c2)c1C | 33 | 0 | 0 | 0
CN(C)c1ccc(-c2ccc(OC3CCN(c4ncccn4)CC3)cc2)cn1 | 48 | 0 | 0 | 0
SMILES | TEAD-YAP inh | MITF inh | FBW7 activator | GPR151 activ
CCSCCOC(=O)c1[nH]c2c(c1C)C(=O)CC(c1cccs1)C2 (stereo not drawn) | 55.0 | 0 | 0 | 0
COc1cc(CN2CCC3(CC2)CC3C(=O)Nc2ccc3sc(C)nc3c2)ccc1O (stereo not drawn) | 0 | 0 | 0 | 0
Cc1cnc(Nc2ccc(N3CCOCC3)cc2)nc1NCCOc1ccccc1 | 48 | 0 | 0 | 0
COc1ccc(C2c3[nH]c4ccccc4c3CCN2C(=O)CNC(C)=O)c(C)c1C (stereo not drawn) | 0 | 0 | 0 | 0
CCN(CC)C(=O)c1sc(NC(=O)c2cccnc2)c(C(=O)OC)c1C | 0 | 0 | 0 | 0
Cc1nc2sccn2c1CN1CCCC(N(C)CCc2ccccc2)C1 (stereo not drawn) | 43 | 0 | 0 | 0
Nc1c(C(=O)Nc2ccccc2F)sc2nc3c(cc12)CCCC3 | 0 | 0 | 0 | 0
CCOc1ccc(C)cc1S(=O)(=O)Nc1ccc(F)cc1 | 0 | 0 | 0 | 0
CCOc1cc([N+](=O)[O-])cc(/C=N/NC(=O)COc2cccc(C)c2C)c1O | 0 | 66 | 0 | 0
Cc1ccc(C(=O)OC2CCOC2=O)cc1[N+](=O)[O-] (stereo not drawn) | 0 | 0 | 0 | 0
CC(=O)c1cccc(-c2nc(Nc3ccccc3)c3ncn(CCN4CCCC4=O)c3n2)c1 | 0 | 0 | 0 | 0
Cc1ccc(/C=C2/SC(=S)N(c3ccc(CC(=O)O)cc3)C2=O)o1 | 0 | 59 | 0 | 0
CCC(=O)Nc1ccc(C2=Nn3c(COc4ccc(OC)cc4)nnc3SC2)cc1 | 48.4 | 0 | 0 | 0
Cc1n[nH]c(=S)n1-c1ccc(C(=O)O)cc1 | 0 | 0 | 0 | 0
CCOc1ccc(C)cc1S(=O)(=O)Nc1ccc(I)cc1 | 42 | 0 | 0 | 0
CC(C)CC(NC(=O)c1ccccc1)C(=O)OCC(=O)c1ccccc1 (stereo not drawn) | 0 | 0 | 0 | 0
Clc1cccc(N2CCN(Cc3ccco3)CC2)c1 | 0 | 0 | 0 | 0
CCn1c2ccccc2c2cc(NC(=O)C(=O)NCCCOC)ccc21 | 40 | 0 | 0 | 0
CCOc1c(Br)cc(/C=C2\C(=O)ON=C2C)cc1OC | 0 | 78 | 0 | 0
COC(=O)c1nnn(-c2nonc2N)c1C(C)(C)C | 0 | 0 | 0 | 0
CCOc1cccc(/C=N\NC(=O)c2cccnc2)c1O | 0 | 59 | 0 | 0
CC(=O)Nc1cc(-c2ccccc2)nn1Cc1ccc(Cl)cc1 | 0 | 0 | 0 | 0
COc1cc(/C=C2/C(=O)ON=C2c2ccccc2)ccc1O | 0 | 69 | 0 | 0
CS(=O)(=O)N(Cc1ccco1)C1CCN(CCc2cccs2)CC1 | 0 | 0 | 0 | 0
COc1ccccc1/C=C1\C(=O)ON=C1c1ccccc1 | 0 | 70 | 0 | 0
SMILES | TEAD-YAP inh | MITF inh | FBW7 activator | GPR151 activ
O=c1[nH]c2ccccc2nc1/C=C(\O)C(F)F | 0 | 0 | 0 | 0
O=C(CCCn1c2ccccc2c(=O)c2ccccc21)Nc1ccc(Oc2ccc(Cl)cc2)cc1 | 0 | 0 | 0 | 0
O=C1C2CC=CCC2C(=O)N1c1ccc(Oc2ccccc2)cc1 (stereo not drawn) | 0 | 0 | 0 | 0
O=C(CN1CCC(Cn2cnc3ccccc32)CC1)Nc1nc2ccc(F)cc2s1 | 56 | 0 | 0 | 0
Cc1cccc(NC(=O)Oc2ccc(C(C)(C)c3ccc(OC(=O)Nc4cccc(C)c4)cc3)cc2)c1 | 0 | 0 | 0 | 0
COC(=O)c1c(NC(=O)c2ccco2)sc(C(=O)Nc2ccc(F)cc2)c1C | 0 | 0 | 0 | 0
COc1ccc(CCNC(=O)CNC(=O)Cn2cnc3ccccc3c2=O)cc1OC | 0 | 0 | 0 | 0
Cc1ccc(-c2ncn(-c3ccc(Nc4nccc(-c5ccc(S(C)(=O)=O)c(N6CCCC(O)C6)c5)n4)cc3)n2)cn1 (stereo not drawn) | 38 | 0 | 0 | 0
COCc1c(C(=O)N/N=C/c2ccc(Cl)cc2)nnn1-c1nonc1N | 0 | 0 | 0 | 0
COc1cccc(C(=O)N(CC(=O)Nc2sc(C)c(C)c2C(N)=O)C2CCCC2)c1 | 41 | 0 | 0 | 0
Cc1cc(=O)[nH]c(NC2CCN(C(=O)N3c4ccccc4Sc4ccccc43)CC2)n1 | 56.3 | 0 | 0 | 0
CCCN=C(C)c1c(C)[nH]n(-c2nc3ccccc3s2)c1=O | 0 | 0 | 0 | 0
O=C(Cn1cnc2ccccc21)Nc1ccc(SC(F)F)cc1 | 34 | 0 | 0 | 0
c1ccc(CN2CCC(Nc3nc(Nc4nccc5ccccc45)nc4nc[nH]c34)CC2)cc1 | 0 | 0 | 0 | 0
CN1C=CC(=C2C(=O)c3ccccc3C2=O)C=C1 | 0 | 0 | 0 | 0

Assay outcomes as filed in PubChem.
